Screening results (PubChem BioAssay)
HT1080-NT tox: kills 2HG-producing HT-1080-NT fibrosarcoma cells. HT-1080-NT fibrosarcoma viability, CellTiter-Glo ATP luminescence, 48 h. Potency, µM (series often up to 46.1 µM), actives largely listed as cytotoxic. 1.6% of 360,000 active;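 note: NT is the 2HG producing partner of a matched IDH1 knockdown line; nearly all actives have a fitted effect of over 55% in size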
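HT-1080-NT fibrosarcoma cells (2HG-overproducing), 750 cells/well in RPMI with 5% FBS, dosed after 2 h and incubated 48 h at 37C. CellTiter-Glo luminescence normalized to DMSO and no-cell wells; concentration-response curves fitted and classed.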
TDP1 cell CPT: DT40-hTDP1 cell growth loss with CPT | 12% of 420,000 active | Potency, µM (highest dose often 46.2 µM), most hits filed as inhibitors | chicken DT40 Tdp1-/-;hTDP1 cells + 20 nM CPT, ATP luminescence, 48 h | AID 686979; note: nearly all actives have a fitted effect of over 55% in size
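Cell growth measured by CellTiter-Glo luminescence after a minimum 48 h, 37 C compound exposure with 20 nM CPT in Tdp1-knockout DT40 cells stably expressing hTDP1, seeded 400/well; qHTS titration format.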
HT1080 IDH1KD tx: kills HT-1080 cells with IDH1 knockdown; Potency, µM (top dose mostly 46.1 µM), most hits filed as cytotoxic; 2% of 360,000 active; HT-1080 IDH1 knockdown viability, ATP luminescence, 48 h
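IDH1KD HT-1080 cells, 750/well, RPMI + 5% FBS; compound pinned after 2 h settling; 48 h, 37 °C; CellTiter-Glo luminescence; % activity normalised to DMSO and no-cell wells; curves fitted, classed by r2 and efficacy.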
DT40 TDP1 no CPT: qHTS for Inhibitors of human tyrosyl-DNA phosphodiesterase 1 (TDP1): qHTS in cells in absence of CPT; DT40 Tdp1-/- hTDP1 cells, no CPT, ATP luminescence, 48 h; Potency, µM (highest dose often 46.2 µM), hits mostly inhibitors; 15% of 420,000 active; note: nearly all actives have a fitted effect of over 55% in size
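Seeded 400 DT40-hTDP1 cells/well (vehicle DMSO, no 20 nM CPT); pinned compounds; ≥48 hr at 37 °C; CellTiter-Glo luminescence as viability measure.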
IL-1B inflam inh: blocks inflammasome-driven IL-1 beta release. 4.7% of 360,000 active. activity change, % at 57.5 µM. THP-1 LPS/ATP IL-1B secretion, AlphaLISA, 16 h; hits give low values. AID 743279; in the data active = activity change below about -50%; inconclusive = mostly about -30% to -49%
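THP-1 cells pretreated 1 hr with compounds (up to 57.5 uM final), then stimulated with LPS (250 ng/mL final) plus ATP (1.25 mM final); secreted IL-1B measured by AlphaLISA after 16 hr, decreased signal indicating inhibition.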
Large screens that a line does not name were inactive. The list is not random: actives were taken first. Their share in the collection is about 19%. Unless noted, calls come from the whole dose curve; as a rule, active = well fitted curve in the direction sought with a large enough effect; inconclusive = small, poorly fitted or top-dose-only effect, or another doubt; inactive = no such curve, though single readings can be large; an effect the other way counts as inactive or inconclusive.

CCN1CCCC1CNC(=O)c1cnn(-c2nccc(-c3cc4ccccc4o3)n2)c1C1CC1 (stereo unspecified)	TDP1 cell CPT inconclusive, DT40 TDP1 no CPT 4.1µM (no result: HT1080-NT tox, HT1080 IDH1KD tx, IL-1B inflam inh)
COc1cccc2c(Nc3ccccc3C)cc(C)nc12	HT1080-NT tox inconclusive, TDP1 cell CPT 18µM, HT1080 IDH1KD tx inconclusive, DT40 TDP1 no CPT 13µM, IL-1B inflam inh -101
S=C(NCCc1ccccc1)N1CCC2CC1c1c(Cl)cccc12 (stereo unspecified)	TDP1 cell CPT inconclusive, DT40 TDP1 no CPT 16µM
CCN(c1ccccc1)S(=O)(=O)c1cc(C(=O)OCC(=O)c2c(N)n(C)c(=O)n(C)c2=O)ccc1C	TDP1 cell CPT 9.2µM, DT40 TDP1 no CPT 23µM
CCOc1ccc(NCc2ccccc2OCc2cccc(F)c2)cc1	HT1080-NT tox inconclusive, TDP1 cell CPT inconclusive, HT1080 IDH1KD tx inconclusive, DT40 TDP1 no CPT inconclusive, IL-1B inflam inh -54.3
CCc1cccc(C)c1NC(=S)N(Cc1cccnc1)Cc1ccco1	DT40 TDP1 no CPT inconclusive
CCc1ccccc1NC(=O)C(CC)Sc1nc2cc3c(cc2c(=O)n1Cc1ccco1)OCO3 (stereo unspecified)	TDP1 cell CPT 16.4µM, DT40 TDP1 no CPT inconclusive
CN(C)CC(O)COc1cccc(OCC(O)CN(C)C)c1 (stereo unspecified)	none
CCc1cccc(NC(=O)CN(C)S(=O)(=O)c2cccc3cccnc23)c1	TDP1 cell CPT 16µM, DT40 TDP1 no CPT 16µM
Cc1ccc(C(=O)N(Cc2cc3cc4c(cc3nc2N2CCOCC2)CCC4)CC2CCCO2)cc1 (stereo unspecified)	none (no result: HT1080-NT tox, HT1080 IDH1KD tx, IL-1B inflam inh)
COCCN(CCOC)Cc1cc(=O)oc2cc(OC)ccc12	DT40 TDP1 no CPT inconclusive
CC1CC(C)CN(C(=O)c2cc(-c3ccncc3)nc3ccccc23)C1 (stereo unspecified)	TDP1 cell CPT inconclusive, DT40 TDP1 no CPT inconclusive
O=C(C[C@H]1C/C=C\C[C@H](NC(=O)OCC2c3ccccc3-c3ccccc32)C(=O)OC[C@@H]2CCCN2C1=O)N[C@H](CO)Cc1ccccc1	TDP1 cell CPT 10µM, DT40 TDP1 no CPT 9.2µM
O=C(Cc1c[nH]c2ccccc12)NCc1ccc2c(c1)OCO2	DT40 TDP1 no CPT inconclusive
CCOC(=O)CCCNC(=O)CSc1nc2ccc(OCC)cc2[nH]1	HT1080 IDH1KD tx inconclusive
COc1cnc(-c2ccccn2)nc1NC(C)C	HT1080-NT tox inconclusive, TDP1 cell CPT 0.13µM, HT1080 IDH1KD tx inconclusive, DT40 TDP1 no CPT 0.046µM
Cc1ccc(CN2C(=O)CSC2c2ccc(F)cc2)cc1 (stereo unspecified)	DT40 TDP1 no CPT inconclusive
CCC(C)(C)n1nnnc1CN(Cc1ccc(Cl)cc1)Cc1ccco1	TDP1 cell CPT inconclusive, DT40 TDP1 no CPT inconclusive
COc1ccc(NC(=O)CSc2nc3ccncc3[nH]2)c(OC)c1	TDP1 cell CPT 23µM, DT40 TDP1 no CPT 9.2µM
O=c1c2cc3c(cc2[nH]c(=S)n1C1CCN(Cc2ccccc2)CC1)OCO3	TDP1 cell CPT 26µM, DT40 TDP1 no CPT inconclusive
CN(C)c1ccc(-c2nn3c(-c4cc(-c5ccccc5)n[nH]4)nnc3s2)cc1	TDP1 cell CPT 5.01µM, DT40 TDP1 no CPT 3.16µM (no result: HT1080-NT tox, HT1080 IDH1KD tx, IL-1B inflam inh)
COc1ccc(C(CNC(=O)c2ccc(OCc3csc(C)n3)cc2)N2CCCC2)cc1 (stereo unspecified)	TDP1 cell CPT inconclusive, DT40 TDP1 no CPT inconclusive
Cc1ccc(C)c(NC(=O)CN(C)C(=O)c2ccc(-c3cccc(C(F)(F)F)c3)o2)c1	TDP1 cell CPT inconclusive, DT40 TDP1 no CPT 15µM
COc1ccccc1C(CNC(=O)c1ccc(NS(=O)(=O)c2ccc3c(c2)OCCO3)cc1)N(C)C (stereo unspecified)	none
COc1cccc(C(c2nnnn2C(C)(C)C)N2CCN(C3CCCCC3)CC2)c1OC (stereo unspecified)	none
CCOC(=O)C(=N/O)/C(C)=N/NC(=O)C(=O)Nc1cc(Cl)ccc1Cl	TDP1 cell CPT inconclusive, HT1080 IDH1KD tx inconclusive, DT40 TDP1 no CPT inconclusive
COc1ccc(-c2oc3ccc(-c4cc(OC)c(OC)c(OC)c4)cc3c2C#Cc2ccsc2)cc1	TDP1 cell CPT inconclusive, DT40 TDP1 no CPT inconclusive
COC(=O)c1sc(N)c(C(=O)OC)c1COC(=O)c1c(C)noc1C	HT1080-NT tox 7.08µM, TDP1 cell CPT 3.66µM, HT1080 IDH1KD tx 6.31µM, DT40 TDP1 no CPT 5.17µM
CC(=O)N1CCN(c2ccccc2NC(=O)c2ccc(Br)o2)CC1	TDP1 cell CPT inconclusive
COc1ccc(C2=CC(c3c(C)nn(-c4ccccc4)c3Cl)n3nnnc3N2)cc1OC (stereo unspecified)	HT1080-NT tox inconclusive, TDP1 cell CPT inconclusive, HT1080 IDH1KD tx inconclusive, DT40 TDP1 no CPT 15µM, IL-1B inflam inh -67
O=C1CN(C(=S)NC(=O)c2ccc(-c3ccccc3)cc2)CCN1	none
CCN(CC)c1ccc(NC(=O)CN2CCN(S(=O)(=O)c3cc(Cl)ccc3OC)CC2)cc1	HT1080-NT tox inconclusive, TDP1 cell CPT inconclusive, HT1080 IDH1KD tx inconclusive, DT40 TDP1 no CPT 16µM
CC#CCN1c2ccccc2[C@]23C[C@@H](C(=O)OC)N(C(=O)c4ccc(Br)cc4)C2=NC(C(=O)OC)=C(C(=O)OC)[C@H]13	TDP1 cell CPT 20.6µM, DT40 TDP1 no CPT 18.4µM
CCN(C(=S)Nc1cccc2ccccc12)c1ccccc1	TDP1 cell CPT inconclusive, DT40 TDP1 no CPT 10µM
CCOC(=O)[C@]12CCC=C1N(Cc1ccc(Cl)cc1Cl)C(=O)[C@H](CC(=O)NCc1ccccc1)C2	HT1080-NT tox inconclusive, TDP1 cell CPT inconclusive, HT1080 IDH1KD tx inconclusive, DT40 TDP1 no CPT 23µM, IL-1B inflam inh -64
COCCN(C(=O)CNC(=O)c1cccs1)C(C(=O)NC(C)(C)C)c1ccccc1 (stereo unspecified)	none
Cc1cc(C)c(NC(=O)c2cc(C(=O)O)ccc2C(=O)O)c([N+](=O)[O-])c1	none
Cc1[nH]c2ccccc2c1C(=O)C(=O)NCc1ccco1	none
O=C(CN1C(=O)c2ccccc2C1=O)OCC(=O)N1CCc2ccccc2C1	DT40 TDP1 no CPT 0.0092µM
O=[N+]([O-])c1ccc(S(=O)(=O)NN=Cc2ccc(Cl)c(Cl)c2)cc1	TDP1 cell CPT inconclusive, DT40 TDP1 no CPT inconclusive
COc1ccc(CCNC(=O)C(=O)NCC2CCCN2S(=O)(=O)c2ccccc2)cc1 (stereo unspecified)	HT1080-NT tox inconclusive, TDP1 cell CPT 21µM, DT40 TDP1 no CPT 18µM
COc1cccc(-c2cc(C(F)(F)F)n3ncc(C(=O)NCC4CCCO4)c3n2)c1 (stereo unspecified)	HT1080-NT tox inconclusive, TDP1 cell CPT inconclusive, HT1080 IDH1KD tx inconclusive, DT40 TDP1 no CPT 23µM
COC(=O)c1ccccc1NC(=O)Cn1cnc2cc(C)c(C)cc21	TDP1 cell CPT 15µM, DT40 TDP1 no CPT 23µM
CCOC(=O)c1ccc(NC(=O)CCn2nnc3ccccc32)cc1	none
